# PubChem BioAssay (Tox21)
# Several values for one entry are separate records, joined by “and”; a condition that tells them apart may be missing. Equal values may be shown once. A number with no mark means an inactive call. Where a call stands in place of a potency, no number is given. Activity calls are given as the source filed them. Calls come from the whole dose curve; as a rule, active = well fitted curve in the direction sought with a large enough effect in the repeat runs; inconclusive = weak or mixed curves; inactive = flat fitted curve, though single readings scatter.
# Test: qHTS assay to test for compound auto fluorescence at 535 nm (green) in HEK293 cells (AID 720680)
# Conditions: green autofluorescence 485/535 nm; series mostly up to 91.3 µM; fluorescence, % of fluorescein: at the top concentration
# From the text: U.S. Tox21 Program National Center for Advancing Translational Sciences [NCATS] NIH Chemical Genomics Center [NCGC] U.S. Environmental Protection Agency [EPA] National Institutes of Environmental Health Sciences [NIEHS] National Toxicology Program [NTP] U.S. Food and Drug Administration [FDA] Tox21 Assay Overview: Compound auto fluorescence often interferes with screening of the compound library against various biological targets and signaling pathways. Some of these compounds may have fluorophoric properties. Such properties may interfere with the assay outputs resulting in false positives and/or negatives. To decrease such complications and ensure the compound activities are relevant in terms of biological response, the Tox21 10K compound library was screened for auto fluorescence. From the fluorophores used as reporter signals in our screening assays, the auto fluorescence equivalencies of compounds against three fluorophores have been evaluated: Triamterene, Fluorescein and Rose Bengal sodium for blue, green and red fluorescence, respectively. The fluorescence intensities were measured using Excitation/Emission wavelengths at 405/460nm, 485/535nm and 540/590nm for blue, green and red labels, respectively. This assay includes the green fluorescence data.
# Tox21 Assay Protocol Summary: 2,000 HEK293 cells in 5 uL of culture medium containing 10% dialyzed FBS per well were dispensed into black wall/clear bottom 1536-well plates using a Multidrop Combi Dispenser (Thermo Scientific). The assay plates were incubated for 4-5 hr at 37C to allow cell attachment to the well bottom, followed by the transfer of 23 nL compound or DMSO vehicle by a pintool work station (Kalypsys, San Diego, CA). After the assay plates were incubated overnight at 37C and 5% CO2, fluorescence intensities in the assay plates were measured by an Envision (PerkinElmer, Shelton, CT) plate reader using three labels for measuring blue, green and red fluorescence at […] 460, 535 and 590nm respectively.
# Potency is the fitted concentration of half-maximal effect; tags give direction and shape of the fitted curve or compound fluorescence and quenching.
Structure (SMILES),Potency,"fluorescence, % of fluorescein"
CCn1c2ccccc2c2cc(N)ccc21,inactive,
O=C(O[C@@H]1Cc2c(O)cc(O)cc2O[C@@H]1c1cc(O)c(O)c(O)c1)c1cc(O)c(O)c(O)c1,inactive,
O=C1CC2(CCCC2)CC(=O)N1CCCCN1CCN(c2ncccn2)CC1,inactive,
CC(C)C(=O)c1c(C(C)C)nn2ccccc12,,-0.331% [at 46 µM]
C=CS(=O)(=O)O,inactive,
CC(C)CCOC(=O)c1ccc(N(C)C)cc1,,-0.0025% [at 46 µM]
CCC(C)(Oc1ccc(C2(c3ccc(OC(C)(CC)C(=O)O)cc3)CCCCC2)cc1)C(=O)O (stereo not given),,0.0252% [at 46 µM]
O=C(Cl)c1cccc(C(=O)Cl)c1,inactive,
BrC1CCC(Br)C(Br)CCC(Br)C(Br)CCC1Br (stereo not given),inactive,
Cc1cccc([N+](=O)[O-])c1C(=O)O,,-0.12%
CCOc1ccc2c(c1)C(C)=CC(C)(C)N2,inactive,
CCN(CC)c1ccc2c(C)cc(=O)oc2c1,inactive,
NNCCc1ccccc1,inactive,
CC(C)(C)NCC(O)c1cc(O)cc(O)c1 (stereo not given),,-0.0783% [at 46 µM]
NC(=Nc1ccccc1)Nc1ccccc1,inactive,
COc1nc(C)nc(Cl)c1NC1=NCCN1,,-0.014% [at 18.6 µM]
COc1cc(C(=S)N2CCOCC2)ccc1O,,0.123% [at 46 µM]
CO[Si](OC)(OC)c1ccccc1,,0.0274%
Cc1cc(C(C)(C)C)c(O)c(C(C)(C)C)c1,inactive,
COc1ccc(Cc2cnc(N)nc2N)cc1OC,,-0.0818% [at 46 µM]

Structure (SMILES),Potency,"fluorescence, % of fluorescein"
CC1COC(=O)O1 (stereo not given),inactive,
CCCC(=O)c1ccccc1,,-0.0045%
O=C1OC2(c3ccc(O)cc3Oc3cc(O)ccc32)c2ccccc21,3.16 µM [fluorescent] (active) and 2.82 µM [fluorescent] (active) and 3.98 µM [fluorescent] (active),
CNC1(C)C2CCC(C2)C1(C)C (stereo not given),,0.0132% [at 46 µM]
COC(c1ccccc1)(c1ccccc1)[C@H](Oc1nc(C)cc(C)n1)C(=O)O,,-0.0083% [at 46 µM]
Cc1occc(=O)c1OC(=O)C(C)C,,-0.167%
CC(C)(C)c1cc(C(C)(C)C)c(O)c(C(C)(C)C)c1,inactive,
O,inactive,
CCN1CCCC1CNC(=O)c1cc(S(=O)(=O)CC)c(N)cc1OC (stereo not given),,-0.0175% [at 46 µM]
COc1ccc(CCN(C)CCCC(C#N)(c2ccc(OC)c(OC)c2)C(C)C)cc1OC (stereo not given),inactive,
CCc1cc(C(C)(C)C)c(O)c(C(C)(C)C)c1,inactive,
CCCCCCCCCCCCCCCCCl,,-0.0655% [at 18.6 µM]
CC(=O)O[C@]1(C(C)=O)CC[C@H]2[C@@H]3C[C@H](C)C4=CC(=O)CC[C@]4(C)[C@H]3CC[C@@]21C,inactive,
NC12CC3CC(CC(C3)C1)C2,,-0.0148% [at 46 µM]
C=C(C)C(=O)O,inactive,
Oc1ccc(Cl)cc1Cc1cc(Cl)ccc1O,inactive,
O=C(Oc1ccccc1)c1ccccc1O,inactive,
c1ccc2n[nH]nc2c1,inactive,
NC(N)=NC(=O)Cc1c(Cl)cccc1Cl,,0.116% [at 46 µM]
C/C=C/c1ccc(OCC)c(O)c1,,-0.0319%
